Assay: growth of efflux-deficient E. coli DRC39 – strain DRC39, OD650, 48 h, E. coli filamentation inducers, primary screen (AID 1179);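 further: screen aims at cell division blockers that make cells filament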
Details: E. coli DRC39 delta-acrAB growth, higher = more signal, called active from +8 up or from −8 down

z-score, inactive:
COCC(=C=CC[C@H](O)c1ccc(OCCO)cc1)C[C@H](O)COCc1ccccc1 0.921
O=C1NC(=O)C2C1C=CC(C(O)c1cc(C(F)(F)F)cc(C(F)(F)F)c1)N2Nc1ccc(Cl)cc1Cl (stereo not given) -1.13
COC(=O)[C@H](Cc1ccccc1)N1CC(/C=C/C2CC2)=C[C@@H]1[C@@H](O)Cc1ccccc1 0.658
NC(=O)NCC#Cc1ccc2c(c1)[C@]1(C(=O)N2)[C@H](C(=O)Nc2nc3ccccc3s2)[C@H]2C(=O)O[C@H](c3ccccc3)[C@H](c3ccccc3)N2[C@@H]1c1ccc(O)cc1 0.321
O=C1O[C@@H](c2ccccc2)[C@@H](c2ccccc2)N2[C@@H](c3ccc(O)cc3)[C@]3(C(=O)Nc4ccc(C#CC5=CCCCC5)cc43)[C@@H](C(=O)N3CCN(c4ncccn4)CC3)[C@H]12 -0.348
CC(=O)NCCCC[C@@H]1NC(=O)[C@@H]2C[C@H](C(=O)O)[C@H](c3ccc(O)cc3)N2C1=O -0.301
COc1cc(CO)cc(I)c1O[C@H]1C=C(C(=O)NCCO)C[C@@H](NCc2ccccc2F)[C@@H]1O 0.41
O=C1NCC(=O)N2[C@@H]1C[C@@H](C(=O)O)[C@H]2c1ccc(O)cc1 -0.0242
COC(=O)[C@@]1(Cc2ccc(F)cc2)[C@H]2c3cc(C(=O)N4CCCC4)n(CCF)c3C[C@H]2CN1C(=O)c1ccccc1 -0.311
C[C@]1(C(=O)O)c2ccccc2C(=O)N(Cc2ccccc2)[C@H]1c1ccc(CO)cc1 -0.373
CCOC(=O)C[C@H]1[C@H](OC(=O)c2ccc(-c3ccccc3)cc2)[C@@H](NC(=O)C2CCCCC2)c2cc(OCCCO)ccc2N1C(=O)c1ccccc1 -0.566
O=C1O[C@@H](c2ccccc2)[C@@H](c2ccccc2)N2[C@@H](c3ccccc3OCCO)[C@]3(C(=O)Nc4ccccc43)[C@@H](C(=O)NC[C@H](O)c3ccccc3)[C@H]12 0.495
C=CC1c2cc(O)c(OC)cc2CCN1Cc1sc2ccccc2c1Cl (stereo not given) -0.404
CC(C)CN1C(=O)[C@@]2(c3ccc([N+](=O)[O-])cc3)CC(=O)N(CC34CC5CC(CC(C5)C3)C4)[C@@H]2c2ccc(CO)cc21 -0.213
COCCOC(=O)N1C(=O)[C@@]2(c3cc(C#Cc4ccc(OC)cc4)ccc31)[C@H](C(=O)N1CCN(c3ncccn3)CC1)[C@H]1C(=O)O[C@H](c3ccccc3)[C@H](c3ccccc3)N1[C@@H]2c1ccccc1OCCO 0.188
CCOC(=O)C[C@H]1[C@H](OC(=O)Cc2ccc3c(c2)OCO3)[C@@H](NC(=O)Cc2ccc(OC)cc2)c2cc(OCCCO)ccc2N1C(=O)c1ccccc1 0.386
[N-]=[N+]=Nc1ccccc1C[C@]1(C(=O)NCc2ccccc2)N=C(c2ccc(OCCCO)cc2)O[C@H]1c1ccccc1 -0.0745
COC(=O)Cn1c(C(=O)N2CCCC2)cc2c1C[C@H]1CN(C(=O)c3ccccc3)[C@@](Cc3ccc(F)cc3)(C(=O)OC)[C@@H]21 -0.181
COc1ccc(NN2C(C(O)c3ccco3)C=CC3C(=O)N(C4CCCCC4)C(=O)C32)cc1 (stereo not given) -0.109
CCCCN1CC=CC23O[C@@H]4C=CCOC(=O)[C@@H]4[C@H]2C(=O)N(C(C)CO)[C@@H]3C1=O (stereo not given in full) -0.478
COc1ccc(NC(=O)O[C@H]2[C@H](OC(=O)Nc3ccc4c(c3)OCO4)[C@@H](OC(=O)Nc3ccc4c(c3)OCO4)[C@@H](OC)O[C@@H]2CO)cc1 0.0559
C=CCN1C(=O)[C@]2(CC=C)N=C(c3ccc(OCCCO)cc3)O[C@@H]2c2ccccc21 0.509
CC1CC/C=C\[C@H]2OC34C=CCN(C(C)C)C(=O)[C@H]3N(CCCCCO)C(=O)[C@@H]4C2C(=O)O1 (stereo not given in full) 1.07
COC(=O)[C@@]1(Cc2ccccc2)[C@H]2c3cc(C(=O)N4CCCC4)n(Cc4ccsc4Br)c3C[C@H]2CN1C(=O)c1ccccc1 0.139
NCCCCCNC(=O)[C@@H]1C[C@@H]2C(=O)N[C@@H](CCCCN)C(=O)N2[C@@H]1c1cccc(OCCO)c1 1.22
CCOC(=O)C1=CC[C@@H](c2ccc([N+](=O)[O-])cc2)N(S(=O)(=O)c2ccc(C)cc2)[C@H]1c1ccccc1 -0.445
CC(C)c1ccc(NN2C(C(O)c3ccco3)C=CC3C(=O)N(c4ccccc4)C(=O)C32)cc1 (stereo not given) 0.245
COC1(C)CN(Cc2ccccc2Br)[C@H](/C=C/c2ccccc2)[C@H](Cc2ccccc2)O1 (stereo not given in full) 0.523
CC=CC(O)C1C=CC2C(=O)N(C)C(=O)C2N1N1CCCCC1 (stereo not given) -0.923
CCOC(=O)C1=CC[C@@H](c2cc(Cl)ccc2Cl)N(S(=O)(=O)c2ccc(C)cc2)[C@H]1c1ccc(OC)cc1 -1.03
C=C(CCCC)C(=O)CC[C@@H](OC(=O)c1ccccc1-c1ccccc1C(=O)O)c1cccc(OCCO)c1 -0.549
CC(C)(C)OC(=O)CC[C@@]1(C(=O)O)N=C(c2ccc(OCCCO)cc2)O[C@@H]1c1ccccc1CN=[N+]=[N-] 1.35
O=C1C[C@]2(c3ccc([N+](=O)[O-])cc3)C(=O)N(Cc3ccccc3)c3cc(CO)ccc3[C@H]2N1CC12CC3CC(CC(C3)C1)C2 0.0276
O=C(CS)NCCCCCCNC(=O)[C@@H]1C[C@@H]2C(=O)N3CCC[C@H]3C(=O)N2[C@@H]1c1cccc(OCCO)c1 1.65
CN(C)CCCCNC(=O)[C@H]1C[C@H]2C(=O)N[C@@H](CCCCN(C)C)C(=O)N2[C@H]1c1cccc(OCCO)c1 -0.0221

Source: PubChem BioAssay
